Measurements from the supplement of paper PMC11732987, “Enantioselective OTUD7B fragment discovery through chemoproteomics screening and high-throughput optimisation” (Communications Chemistry, 2025).

What was measured:
Assay in all cases: log2 ratio of Biotin-Ahx-Ub-VS probe labelling (fragment/DMSO); higher = less target engagement (more negative = stronger competition), active = hit call of the paper (q ≤ 0.05, log2 ratio ≤ -1)
Settings in all cases: compound concentration: 200 uM; treatment time: 3 h
OTUD6B = target: T1, OTUD6B (UniProt Q8N6M0)
T1 sequence (whole entry): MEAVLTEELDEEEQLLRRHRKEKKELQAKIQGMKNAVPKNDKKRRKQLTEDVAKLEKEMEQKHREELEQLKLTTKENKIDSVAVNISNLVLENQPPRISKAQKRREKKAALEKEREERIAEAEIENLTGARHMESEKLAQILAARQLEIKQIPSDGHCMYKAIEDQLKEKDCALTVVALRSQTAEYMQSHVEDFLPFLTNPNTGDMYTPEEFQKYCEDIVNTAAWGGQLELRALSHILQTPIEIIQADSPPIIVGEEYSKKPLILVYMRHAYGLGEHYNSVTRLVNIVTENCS
Outline: (§1)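 Fragment (200 µM) or vehicle was incubated for 3 h with triplicate HEK293T lysate samples of 495 µg, which were then treated with Biotin-Ahx-Ub-VS at 0.5 µM final for 1 h. Labelled DUBs were enriched on NeutrAvidin, digested with LysC and trypsin, and analysed by diaPASEF LC-MS/MS. Values are average log2 fragment/vehicle ratios from an unpaired t-test on global-median-normalised Spectronaut label-free quantities, using proteins with ≥2 unique peptides.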

OTUD7B = target: T2, OTUD7B (UniProt Q6GQQ9)
T2 sequence (whole entry): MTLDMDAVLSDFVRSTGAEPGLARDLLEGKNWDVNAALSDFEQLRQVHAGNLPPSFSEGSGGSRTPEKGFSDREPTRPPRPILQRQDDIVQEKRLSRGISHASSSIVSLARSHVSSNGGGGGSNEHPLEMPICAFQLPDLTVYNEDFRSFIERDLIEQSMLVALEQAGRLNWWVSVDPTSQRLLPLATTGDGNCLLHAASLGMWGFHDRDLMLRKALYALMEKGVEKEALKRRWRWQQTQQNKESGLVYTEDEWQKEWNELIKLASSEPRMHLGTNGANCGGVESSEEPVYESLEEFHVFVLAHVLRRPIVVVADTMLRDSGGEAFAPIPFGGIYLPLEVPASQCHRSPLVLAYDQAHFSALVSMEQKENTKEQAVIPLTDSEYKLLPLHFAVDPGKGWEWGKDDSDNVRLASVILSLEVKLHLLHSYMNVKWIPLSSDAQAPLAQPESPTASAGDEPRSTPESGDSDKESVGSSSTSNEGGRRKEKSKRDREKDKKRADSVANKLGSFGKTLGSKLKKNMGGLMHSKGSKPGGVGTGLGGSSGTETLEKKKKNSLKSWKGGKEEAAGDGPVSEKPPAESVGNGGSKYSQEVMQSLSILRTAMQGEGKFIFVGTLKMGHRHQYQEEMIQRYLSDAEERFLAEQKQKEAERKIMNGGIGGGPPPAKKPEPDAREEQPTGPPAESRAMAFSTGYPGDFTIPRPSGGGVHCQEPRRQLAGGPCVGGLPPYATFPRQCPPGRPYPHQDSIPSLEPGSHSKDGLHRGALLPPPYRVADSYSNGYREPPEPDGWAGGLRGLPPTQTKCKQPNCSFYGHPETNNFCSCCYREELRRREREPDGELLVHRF
Outline: as §1

PRPF8 = PRPF8 (UniProt Q6P2Q9)
Outline: as §1

PSMD7 = target: T3, PSMD7 (UniProt P51665)
T3 sequence (whole entry): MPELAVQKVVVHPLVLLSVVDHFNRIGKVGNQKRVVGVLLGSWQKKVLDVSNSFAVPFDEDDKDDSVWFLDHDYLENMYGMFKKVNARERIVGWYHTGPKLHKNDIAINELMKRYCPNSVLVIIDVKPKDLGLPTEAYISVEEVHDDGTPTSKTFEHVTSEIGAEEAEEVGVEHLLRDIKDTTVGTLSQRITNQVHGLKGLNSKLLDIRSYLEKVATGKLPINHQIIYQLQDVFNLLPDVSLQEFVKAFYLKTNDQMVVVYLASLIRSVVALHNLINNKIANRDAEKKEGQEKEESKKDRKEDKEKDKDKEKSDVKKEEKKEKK
Outline: as §1

UCHL1 = UCHL1 (UniProt P09936)
Sequence of UCHL1 (P09936 whole entry, looked up): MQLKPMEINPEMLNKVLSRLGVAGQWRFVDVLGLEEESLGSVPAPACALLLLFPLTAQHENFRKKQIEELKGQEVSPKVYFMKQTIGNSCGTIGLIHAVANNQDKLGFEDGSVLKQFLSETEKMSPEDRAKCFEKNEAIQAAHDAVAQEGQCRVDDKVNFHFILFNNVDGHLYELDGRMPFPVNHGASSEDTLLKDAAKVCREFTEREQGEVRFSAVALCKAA
Outline: as §1

UCHL3 = target: T4, UCHL3 (UniProt P15374)
T4 sequence (whole entry): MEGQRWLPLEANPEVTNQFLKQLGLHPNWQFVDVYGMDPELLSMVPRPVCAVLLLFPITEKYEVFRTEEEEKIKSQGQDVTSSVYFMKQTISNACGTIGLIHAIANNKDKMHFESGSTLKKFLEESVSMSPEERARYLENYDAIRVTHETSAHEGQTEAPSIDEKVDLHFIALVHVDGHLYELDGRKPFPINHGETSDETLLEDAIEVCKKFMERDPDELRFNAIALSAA
Outline: as §1

UCHL5 = target: T5, UCHL5 (UniProt Q9Y5K5)
T5 sequence (whole entry): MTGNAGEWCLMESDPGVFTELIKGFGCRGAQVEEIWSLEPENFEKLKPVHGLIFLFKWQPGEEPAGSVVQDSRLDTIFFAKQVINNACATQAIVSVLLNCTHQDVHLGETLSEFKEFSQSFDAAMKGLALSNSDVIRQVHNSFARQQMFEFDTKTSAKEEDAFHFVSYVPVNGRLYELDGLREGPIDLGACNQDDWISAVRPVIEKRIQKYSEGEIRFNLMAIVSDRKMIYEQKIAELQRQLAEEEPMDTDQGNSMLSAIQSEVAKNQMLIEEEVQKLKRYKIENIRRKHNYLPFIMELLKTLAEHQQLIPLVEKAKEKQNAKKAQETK
Outline: as §1

USP10 = USP10 (UniProt Q14694)
Sequence of USP10 (Q14694 whole entry): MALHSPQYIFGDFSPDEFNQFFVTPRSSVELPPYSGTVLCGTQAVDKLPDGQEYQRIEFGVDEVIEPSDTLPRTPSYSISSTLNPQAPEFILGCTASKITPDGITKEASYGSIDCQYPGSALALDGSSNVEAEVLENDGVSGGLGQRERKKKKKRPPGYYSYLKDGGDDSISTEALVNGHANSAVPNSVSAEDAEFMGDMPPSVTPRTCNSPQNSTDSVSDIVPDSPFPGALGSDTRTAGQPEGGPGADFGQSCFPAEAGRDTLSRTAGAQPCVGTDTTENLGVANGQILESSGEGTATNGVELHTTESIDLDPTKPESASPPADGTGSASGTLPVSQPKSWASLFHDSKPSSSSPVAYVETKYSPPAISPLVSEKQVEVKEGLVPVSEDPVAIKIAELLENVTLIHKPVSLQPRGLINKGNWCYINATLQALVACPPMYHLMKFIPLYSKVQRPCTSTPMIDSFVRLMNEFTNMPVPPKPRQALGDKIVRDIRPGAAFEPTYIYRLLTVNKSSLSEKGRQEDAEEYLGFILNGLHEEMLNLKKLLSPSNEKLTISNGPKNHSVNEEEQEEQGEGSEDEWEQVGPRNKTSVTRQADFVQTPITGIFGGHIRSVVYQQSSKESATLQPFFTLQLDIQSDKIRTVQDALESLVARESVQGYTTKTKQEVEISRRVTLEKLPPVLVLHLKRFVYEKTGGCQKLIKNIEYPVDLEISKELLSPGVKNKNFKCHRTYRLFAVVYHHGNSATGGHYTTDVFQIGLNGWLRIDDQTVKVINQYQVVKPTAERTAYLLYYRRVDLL
Outline: as §1

USP15 = target: T6, USP15 (UniProt Q9Y4E8)
T6 sequence (whole entry): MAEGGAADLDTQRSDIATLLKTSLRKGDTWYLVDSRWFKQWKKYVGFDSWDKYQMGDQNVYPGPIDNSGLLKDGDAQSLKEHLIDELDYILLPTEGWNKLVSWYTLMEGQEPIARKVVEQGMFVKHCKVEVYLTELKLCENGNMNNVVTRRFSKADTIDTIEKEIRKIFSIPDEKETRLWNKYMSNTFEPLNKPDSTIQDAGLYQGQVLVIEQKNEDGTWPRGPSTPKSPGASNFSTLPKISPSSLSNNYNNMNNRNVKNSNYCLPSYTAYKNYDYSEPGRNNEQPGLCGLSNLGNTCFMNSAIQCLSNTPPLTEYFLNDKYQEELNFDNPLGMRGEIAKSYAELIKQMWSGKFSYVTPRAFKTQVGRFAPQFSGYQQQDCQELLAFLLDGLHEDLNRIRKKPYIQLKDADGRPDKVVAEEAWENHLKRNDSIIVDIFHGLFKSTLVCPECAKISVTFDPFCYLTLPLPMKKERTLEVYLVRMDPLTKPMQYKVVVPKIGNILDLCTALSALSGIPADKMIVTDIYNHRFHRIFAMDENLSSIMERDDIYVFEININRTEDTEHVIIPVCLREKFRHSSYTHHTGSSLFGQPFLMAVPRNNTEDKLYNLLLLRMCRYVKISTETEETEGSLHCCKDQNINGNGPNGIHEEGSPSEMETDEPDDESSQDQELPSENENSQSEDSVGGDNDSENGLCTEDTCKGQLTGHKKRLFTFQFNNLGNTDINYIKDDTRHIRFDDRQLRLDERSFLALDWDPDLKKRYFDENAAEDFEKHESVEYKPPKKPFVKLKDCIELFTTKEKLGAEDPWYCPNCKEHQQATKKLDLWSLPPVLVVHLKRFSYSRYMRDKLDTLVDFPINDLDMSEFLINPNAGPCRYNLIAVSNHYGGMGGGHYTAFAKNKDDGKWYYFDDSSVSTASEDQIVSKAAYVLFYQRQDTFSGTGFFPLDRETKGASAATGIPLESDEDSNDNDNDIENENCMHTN
Outline: as §1

USP16 = USP16 (UniProt Q9Y5T5)
Sequence of USP16 (Q9Y5T5 whole entry, looked up): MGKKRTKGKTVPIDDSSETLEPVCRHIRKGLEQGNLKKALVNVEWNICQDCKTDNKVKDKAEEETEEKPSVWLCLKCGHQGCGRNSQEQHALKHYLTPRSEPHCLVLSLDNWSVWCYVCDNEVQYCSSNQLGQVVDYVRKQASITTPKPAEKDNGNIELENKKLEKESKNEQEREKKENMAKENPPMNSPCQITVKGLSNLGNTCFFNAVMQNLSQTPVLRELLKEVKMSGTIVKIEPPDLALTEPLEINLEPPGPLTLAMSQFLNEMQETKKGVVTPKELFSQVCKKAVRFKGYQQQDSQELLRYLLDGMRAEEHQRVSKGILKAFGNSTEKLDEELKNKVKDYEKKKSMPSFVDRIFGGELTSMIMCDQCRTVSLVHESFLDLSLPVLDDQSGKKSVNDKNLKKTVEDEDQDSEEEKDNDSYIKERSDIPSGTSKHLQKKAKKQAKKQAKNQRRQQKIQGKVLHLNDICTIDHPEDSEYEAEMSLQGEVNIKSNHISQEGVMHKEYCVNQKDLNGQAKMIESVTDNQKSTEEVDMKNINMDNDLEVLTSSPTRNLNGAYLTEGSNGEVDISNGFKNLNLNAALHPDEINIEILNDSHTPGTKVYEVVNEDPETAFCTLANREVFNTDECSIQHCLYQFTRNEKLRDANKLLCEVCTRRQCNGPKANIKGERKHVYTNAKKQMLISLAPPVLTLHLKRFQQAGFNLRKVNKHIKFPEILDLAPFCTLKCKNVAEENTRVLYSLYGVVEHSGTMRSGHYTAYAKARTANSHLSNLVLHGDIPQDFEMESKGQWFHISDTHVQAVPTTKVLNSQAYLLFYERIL
Outline: as §1

Measured: log2 ratio of Biotin-Ahx-Ub-VS probe labelling

Cl.O=C(CCl)N[C@H]1C[C@@H](n2cccn2)C1
inactive: OTUD6B -0.0562 | OTUD7B -0.797 | PRPF8 0.13 | PSMD7 0.118 | UCHL1 -1.11 | UCHL3 0.478 | UCHL5 -0.14 | USP10 0.0484 | USP15 -0.22 | USP16 0.0253
